The assay has as its system Imidazoline I2. Description: CYP450 and receptor off-target profile – biochemical, Ricerca HitProfilingScreen, selectivity assay for GPR7 antagonist project, late-stage follow-up (AID 504401). The conditions noted are these: Ricerca radioligand binding and CYP450 panel, central, at 10 µM, hits give high values.

Values without a mark were called inactive. How the calls were made is not given here.

As usually defined, the inhibition is the relative decrease from the control value, in per cent. As for `COc1ccc(Oc2c(Cl)cnn(-c3cc(C)cc(C)c3)c2=O)cc1`, the inhibition is 22%.

For the origin of these results see PubChem BioAssay AID504401 (The Scripps Research Institute Molecular Screening Center, 2011).
